Compounds without any hit were thinned out: in the full panel of roughly 79,000, 15% have a hit. Values without a mark were called inactive. Activity calls are given as the source filed them. Rule as the data show it: active = growth inhibition above about 70%; inactive = the rest.
What was measured:
[1] = NCI Yeast Anticancer Drug Screen. Data for the rad50 strain (AID 155);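 also: 0% = growth of vehicle-only cultures of the same strain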; conditions: S. cerevisiae rad50 strain growth inhibition, active compounds read high
Summary of the method: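 Genetically altered yeast (DNA repair pathway); compound treatment; growth inhibition vs vehicle ctrl.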

[2] = NCI Yeast Anticancer Drug Screen. Data for the mec2-1 strain (AID 157); conditions: S. cerevisiae mec2-1 strain, active compounds read high
Summary of the method: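 Compounds were applied to mec2-1 yeast cells. Their growth was then compared with that of vehicle-treated cultures to give growth inhibition.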

[3] = NCI Yeast Anticancer Drug Screen. Data for the sgs1 mgt1 strain (AID 161);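 also: 0% = growth of cultures given vehicle only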; conditions: S. cerevisiae sgs1 mgt1 strain, active compounds read high
Summary of the method: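 This yeast growth screen uses a strain with defined DNA-repair lesions; compound-treated growth is compared with vehicle-treated growth.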

[4] = NCI Yeast Anticancer Drug Screen. Data for the cln2 rad14 strain (AID 165);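 also: 0% = growth equal to vehicle treated cultures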; conditions: S. cerevisiae cln2 rad14 strain, active compounds read high
Summary of the method: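 Strain: cln2 rad14 yeast, altered in cell cycle control and DNA damage repair. Read-out: growth inhibition vs vehicle.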

[5] = NCI Yeast Anticancer Drug Screen. Data for the bub3 strain (AID 167); conditions: S. cerevisiae bub3 mutant strain, active compounds read high
Summary of the method: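 Yeast carrying a defined mutation is treated with each compound, and growth is compared with that of vehicle-exposed cells to give inhibition.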

[6] = NCI Yeast Anticancer Drug Screen. Data for the mlh1 rad18 strain (AID 175); conditions: S. cerevisiae mlh1 rad18 strain growth inhibition, active compounds read high
Summary of the method: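 A repair-deficient yeast strain is exposed to test compound, and growth is scored relative to vehicle-treated controls.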

[7] = at 5.0 µM (retest, dose inferred, filed as 0.5)
[8] = at 50.0 µM (retest, dose inferred, filed as 5.0)

Row | SMILES | growth inhibition [1, 7] | growth inhibition [1, 8] | growth inhibition ([1]; at 50.0 µM) | growth inhibition [2, 7] | growth inhibition [2, 8] | growth inhibition ([2]; at 50.0 µM) | growth inhibition [3, 7] | growth inhibition [3, 8] | growth inhibition ([3]; at 50.0 µM) | growth inhibition [4, 7] [%] | growth inhibition [4, 8] | growth inhibition ([4]; at 50.0 µM) | growth inhibition [5, 7] | growth inhibition [5, 8] | growth inhibition ([5]; at 50.0 µM) | growth inhibition [6, 7] | growth inhibition [6, 8] | growth inhibition ([6]; at 50.0 µM)
1 | C[C@H]1CC[C@@H]2[C@@H](C)[C@H]3[C@H](C[C@H]4[C@@H]5CC=C6C[C@@H](O)CC[C@]6(C)[C@H]5CC[C@]34C)N2C1 | 27% | 98% (active) | 58% | 28% | 99% (active) | 93.5% (active) | 44% | 99% (active) | 93.2% (active) | 28 | 98% (active) | 91.2% (active) | 48% | 99% (active) | 93% (active) | 56% | 98% (active) | 86.6% (active)
2 | CCOC(=O)c1c(NC(=O)CBr)sc(C)c1C | 8% | 48% | 21.2% | -3% | 64% | 7.8% | 10% | 74% (active) | 32.9% | 0 | 18% | -28.4% | 5% | 65% | 38.1% | 7% | 69% | 21.8%
3 | COc1ccc2c(c1)S(=O)(=O)C(c1ccccc1)=CC2=O | 81% (active) | 99% (active) | 99.5% (active) | 87% (active) | 99% (active) | 99.5% (active) | 91% (active) | 99% (active) | 99.2% (active) | 66 | 99% (active) | 97.5% (active) | 87% (active) | 98% (active) | 99.5% (active) | 95% (active) | 98% (active) | 99% (active)
4 | CC(C)C[P+](c1ccccc1)(c1ccccc1)c1ccccc1 | 0% | 23% | 62.6% | -3% | 54% | 58.9% | -34% | 9% | 50.6% | -5 | 10% | 49.5% | -7% | 24% | 54.2% | 12% | 45% | 73.9% (active)
5 | O=C(O)CCC(c1ccccc1)(c1ccccc1)c1ccccc1 | 66% | 99% (active) | 99.5% (active) | 53% | 100% (active) | 99.7% (active) | 54% | 99% (active) | 98.9% (active) | -59 | 99% (active) | 99% (active) | 80% (active) | -50% | 99.5% (active) | 64% | 99% (active) | 99.2% (active)
6 | CCCCN(CCCC)CCNc1ccc(NS(=O)(=O)c2ccccc2)c2sc3ccccc3c(=O)c12 | 43% | 96% (active) | 96.8% (active) | 21% | 95% (active) | 97.8% (active) | 54% | 96% (active) | 98.2% (active) | 31 | 96% (active) | 93.3% (active) | 32% | 94% (active) | 96.4% (active) | 96% (active) | 94% (active) | 95.3% (active)
7 | CC1(C)[C@@H]2CC[C@]1(C)[C@@H](OC(=O)CSC#N)C2 | 92% (active) | 99% (active) | 99.4% (active) | 74% (active) | 100% (active) | 99.6% (active) | 98% (active) | 100% (active) | 99.3% (active) | 24 | 99% (active) | 98.8% (active) | 95% (active) | 100% (active) | 99.6% (active) | 75% (active) | 99% (active) | 99.2% (active)
8 | Oc1c(Cl)cc(Cl)cc1C=NCCSc1ccc(Cl)cc1 | 33% | 99% (active) | 92.2% (active) | 30% | 99% (active) | 93.8% (active) | 27% | 99% (active) | 94.8% (active) | 23 | 99% (active) | 93.2% (active) | 45% | 99% (active) | 93.9% (active) | 49% | 99% (active) | 92.7% (active)
9 | OCCN=C1c2ccccc2C2C(c3ccccc31)C1c3ccccc3C(=NCCO)c3ccccc3C21 (stereo not given) | -9% | 13% | 46.8% | -4% | -8% | 29.8% | 6% | 6% | 37.4% | 4 | 18% | 31.1% | -6% | 6% | 40.5% | 3% | 47% | 82% (active)
10 | Cc1cccc2c1CC1(C2)Cc2c(C)cccc2C1=O (stereo not given) | -3% | 87% (active) | 36.9% | -30% | 78% (active) | 42.1% | -23% | 68% | 57.6% | 26 | 20% | 55.5% | 21% | 92% (active) | 70% (active) | -11% | 52% | 50.4%
